Results taken from ChEMBL document CHEMBL3988442, “University of Dundee, Small-Polar-MMV Screening Library” (2021).

The molecules below were run against T1, Aspartate--tRNA(Asp/Asn) ligase (Mycobacterium tuberculosis (strain ATCC 25618 / H37Rv)) (UniProt P9WFW3) (assay: Assay for Asp RNA synthetase-1 from Mycobacterium tuberculosis). Details: 30 µM.
T1 sequence (whole entry): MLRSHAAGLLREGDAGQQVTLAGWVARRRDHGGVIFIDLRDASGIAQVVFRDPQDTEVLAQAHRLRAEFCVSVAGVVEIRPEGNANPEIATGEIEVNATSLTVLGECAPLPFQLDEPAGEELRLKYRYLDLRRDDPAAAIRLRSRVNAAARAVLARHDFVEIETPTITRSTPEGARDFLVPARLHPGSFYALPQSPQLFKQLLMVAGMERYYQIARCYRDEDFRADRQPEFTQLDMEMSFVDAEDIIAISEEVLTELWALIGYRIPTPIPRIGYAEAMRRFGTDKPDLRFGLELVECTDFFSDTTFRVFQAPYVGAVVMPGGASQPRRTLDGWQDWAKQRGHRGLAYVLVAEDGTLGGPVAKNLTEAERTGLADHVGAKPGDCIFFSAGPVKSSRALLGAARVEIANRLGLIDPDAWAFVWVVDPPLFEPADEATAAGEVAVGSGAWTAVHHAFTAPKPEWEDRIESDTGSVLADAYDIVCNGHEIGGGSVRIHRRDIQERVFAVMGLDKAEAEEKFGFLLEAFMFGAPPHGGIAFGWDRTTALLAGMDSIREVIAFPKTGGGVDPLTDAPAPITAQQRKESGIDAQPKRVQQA
Type: functional
Set-up: scale not given: in the data most compounds retested in dose-response had high values

Row | Compound | Percent Effect
1 | COc1cccc2c1OCC(C(=O)N1CCN(S(C)(=O)=O)CC1)C2 (centres undefined) | -3.14%
2 | O=C(CCN1CCOC(Cn2cccn2)C1)NC1CCCC1 (centres undefined) | -1.67%
3 | CCn1cnnc1CNC(=O)NC(C)c1cccs1 (centres undefined) | 0.243%
4 | CCc1nc(CN2CCCC(NCc3nnc(C4CC4)o3)C2)no1 (centres undefined) | -2.05%
5 | Cc1ccccc1N1CCN(C(=O)c2ccc[nH]2)C(C)C1 (centres undefined) | -2.33%
6 | O=C(NCCC1=CCCCC1)NCc1nnc2n1CCC2 | 2.5%
7 | COc1ccc(CNC2CCN(CCc3ccncc3)CC2)cc1O | 5.98%
8 | Cc1nc(C(=O)N2CCc3c(nc(-c4ccncc4)[nH]c3=O)C2)cs1 | 0.783%
9 | Cc1ccc(CN2CCOC3(COCCN(CCN(C)C)C3)C2)o1 (centres undefined) | 5.87%
10 | Cc1nccn1C1CCCN(C(=O)c2ccc(N3CCCC3)nn2)C1 (centres undefined) | 2.5%
11 | Cn1cc(CN2CCCN(C(=O)c3cc[nH]n3)CC2)cn1 | -4.23%
12 | CCc1ccc(NC(=O)N2C[C@H]3C[C@H](C(=O)NC)[C@@H](C2)O3)cc1 | 3.34%
13 | CC(C)CNC(=O)[C@H]1CCS(=O)(=O)[C@@H]2CN(Cc3ccc(Cl)cc3)C[C@H]12 | -0.0704%
14 | Cc1cc(C(=O)N2CCC(c3nccn3CCCN(C)C)CC2)no1 | 7.7%
15 | CN(c1ccncn1)C1CC2(CCN(C(=O)CCc3cccs3)C2)C1 (centres undefined) | -1.32%
16 | Cc1[nH]/c(=N\C(=O)c2csc(NC3CC3)n2)sc1C | -4.09%
17 | CS(=O)(=O)Cc1ccc(CNC(=O)c2cccnc2O)cc1 | -6.68%
18 | CCc1[nH]ncc1C(=O)N1CCCN(Cc2cnn(C(C)C)c2)CC1 | 6.41%
19 | CC(CCN1CCn2nc(CNC(=O)N(C)C)cc2C1)c1ccccc1 (centres undefined) | -3.2%
